# PubChem BioAssay
# Active and inactive are the calls of the source.
# Key:
# [1] = E. coli DRC41 culture turbidity changes, primary screen, E. coli filamentation inducer project, strain DRC41, OD650, 48 h (AID 1152);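 note: E. coli MC1000 strain DRC41 lacking acrAB efflux pump and sulA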; settings: E. coli DRC41 (acrAB sulA), higher = more signal, called active from +8 up or from −8 down
# [2] = small-molecule binders of probe aLefty1, primary screen, biochemical, small-molecule microarray, 635/667 nm fluorescence (AID 1153); settings: higher = more signal;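 note: score merges spot fluorescence with signal-to-noise ratio from the scanned slide images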
# [3] = PSAC antagonists in infected red cells, primary screen, cell-based, P. falciparum Indochina, OD700, 1 h (AID 1154); settings: P. falciparum Indochina infected RBC osmotic lysis, higher = more signal, called active from +8 up or from −8 down
# [4] = PSAC antagonists in infected red cells, primary screen, cell-based, P. falciparum Indochina, OD700, 2 h (AID 1155);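 note: lysis reports solute entry through the parasite surface anion channel PSAC; channel blockers reduce lysis of infected cells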; settings: P. falciparum Indochina infected erythrocytes, osmotic lysis OD700; higher = more signal, called active from +8 up or from −8 down
# [5] = osmotic lysis modulators in infected erythrocytes, primary screen, PSAC antagonist project, cell-based, P. falciparum Indochina, OD700, 3 h (AID 1156); settings: higher = more signal, called active from +8 up or from −8 down
# [6] = PSAC antagonists in infected red cells, primary screen, cell-based, P. falciparum Indochina, OD700, 18 h (AID 1157); settings: P. falciparum Indochina infected erythrocytes, osmotic lysis OD700, 18 h; higher = more signal, called active from +8 up or from −8 down
# [7] = modulators of S6 phosphorylation in cells, primary screen, cell-based, A549, cytoblot, luminescence, serum-stimulated (AID 1158); settings: A549 phospho-S6 cytoblot, 5 h, higher = more signal;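 note: serum-stimulated A549 lung adenocarcinoma cells; signal is phosphorylated S6 detected by cytoblot immunostaining with HRP secondary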
# [8] = target: NADPH oxidase 2 (Homo sapiens) (UniProt P04839); experiment: NOX2-dependent H2O2 signal modulators, primary screen, NOX inhibitor project, cell-based, HEK293-NOX2, PMA-stimulated, Amplex Red fluorescence (AID 1159); settings: 45 min, higher = more signal, called active from +8 up or from −8 down; note: test concentration not given here
# [9] = target: NADPH oxidase 4 (Homo sapiens) (UniProt Q9NPH5); experiment: NOX4-dependent H2O2 signal modulators, primary screen, NOX inhibitor project, cell-based, HEK293-NOX4, tetracycline-induced, Amplex Red fluorescence (AID 1160); settings: 45 min, higher = more signal, called active from +8 up or from −8 down
# [10] = target: NADPH oxidase 5 (Homo sapiens) (UniProt Q96PH1); experiment: NOX5-dependent H2O2 signal modulators, primary screen, NOX inhibitor project, cell-based, HEK293-NOX5, Amplex Red fluorescence (AID 1161); settings: HEK293-NOX5, ionomycin, 45 min, higher = more signal
# Sequence of NADPH oxidase 5 (Homo sapiens) (Q96PH1 whole entry, looked up): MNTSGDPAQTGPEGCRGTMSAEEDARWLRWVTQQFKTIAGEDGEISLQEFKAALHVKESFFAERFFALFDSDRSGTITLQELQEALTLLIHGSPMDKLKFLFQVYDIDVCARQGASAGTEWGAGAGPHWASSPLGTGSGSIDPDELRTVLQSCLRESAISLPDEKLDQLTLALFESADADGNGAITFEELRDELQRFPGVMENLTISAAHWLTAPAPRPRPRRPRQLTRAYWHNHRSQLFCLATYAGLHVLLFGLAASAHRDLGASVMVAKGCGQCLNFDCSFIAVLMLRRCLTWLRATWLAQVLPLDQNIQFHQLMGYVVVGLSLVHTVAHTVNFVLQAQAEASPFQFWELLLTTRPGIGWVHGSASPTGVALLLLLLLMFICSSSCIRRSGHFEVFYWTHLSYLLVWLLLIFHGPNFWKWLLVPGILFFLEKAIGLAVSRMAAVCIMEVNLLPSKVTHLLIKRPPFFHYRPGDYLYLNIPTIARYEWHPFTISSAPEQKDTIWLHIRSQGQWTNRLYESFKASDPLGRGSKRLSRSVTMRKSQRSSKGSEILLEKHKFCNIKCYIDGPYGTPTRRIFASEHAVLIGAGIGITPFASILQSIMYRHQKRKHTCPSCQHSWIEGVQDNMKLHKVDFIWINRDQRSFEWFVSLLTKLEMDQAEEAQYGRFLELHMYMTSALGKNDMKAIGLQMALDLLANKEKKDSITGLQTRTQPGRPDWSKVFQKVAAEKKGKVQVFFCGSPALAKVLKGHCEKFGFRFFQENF
# Sequence of NADPH oxidase 4 (Homo sapiens) (Q9NPH5 whole entry, looked up): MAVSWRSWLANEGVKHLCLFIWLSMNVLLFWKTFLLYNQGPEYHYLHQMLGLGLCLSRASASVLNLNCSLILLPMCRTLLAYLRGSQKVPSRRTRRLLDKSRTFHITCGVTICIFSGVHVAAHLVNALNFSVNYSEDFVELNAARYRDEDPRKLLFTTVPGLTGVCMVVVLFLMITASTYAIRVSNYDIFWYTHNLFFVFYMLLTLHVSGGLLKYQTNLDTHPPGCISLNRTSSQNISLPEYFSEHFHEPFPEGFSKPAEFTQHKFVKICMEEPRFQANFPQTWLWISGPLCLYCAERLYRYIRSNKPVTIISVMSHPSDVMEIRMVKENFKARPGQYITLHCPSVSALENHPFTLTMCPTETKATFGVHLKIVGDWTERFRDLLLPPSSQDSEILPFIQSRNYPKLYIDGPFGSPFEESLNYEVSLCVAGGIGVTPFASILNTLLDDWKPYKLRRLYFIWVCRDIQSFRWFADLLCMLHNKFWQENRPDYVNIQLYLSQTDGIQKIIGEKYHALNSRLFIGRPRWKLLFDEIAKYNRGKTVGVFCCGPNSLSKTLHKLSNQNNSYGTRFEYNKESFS
# Sequence of NADPH oxidase 2 (Homo sapiens) (P04839 whole entry, looked up): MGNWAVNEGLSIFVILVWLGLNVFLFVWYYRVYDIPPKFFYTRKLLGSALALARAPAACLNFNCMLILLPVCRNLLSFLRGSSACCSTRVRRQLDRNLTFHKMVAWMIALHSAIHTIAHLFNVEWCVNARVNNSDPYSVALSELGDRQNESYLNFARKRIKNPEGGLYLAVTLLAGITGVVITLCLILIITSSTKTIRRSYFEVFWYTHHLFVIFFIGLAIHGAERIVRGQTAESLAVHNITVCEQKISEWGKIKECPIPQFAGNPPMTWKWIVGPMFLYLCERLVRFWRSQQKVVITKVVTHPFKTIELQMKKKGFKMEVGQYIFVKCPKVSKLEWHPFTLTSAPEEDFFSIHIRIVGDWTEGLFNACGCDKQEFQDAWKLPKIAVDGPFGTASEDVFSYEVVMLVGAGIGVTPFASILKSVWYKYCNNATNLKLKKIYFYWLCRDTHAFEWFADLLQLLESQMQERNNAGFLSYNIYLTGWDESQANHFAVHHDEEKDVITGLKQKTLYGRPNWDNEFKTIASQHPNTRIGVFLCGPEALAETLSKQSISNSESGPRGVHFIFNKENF
Compound,z-score [1],composite z-score [2],z-score [3],z-score [4],z-score [5],z-score [6],z-score [7],z-score [8],z-score [9],z-score [10]
O=C1NC(=O)C2C1C=CC(C(O)c1ccc3c(c1)OCO3)N2Nc1ccccn1 (stereo not given),-0.0438 (inactive),-0.112,-0.113 (inactive),-0.665 (inactive),-0.752 (inactive),-0.839 (inactive),0.883,-1.27 (inactive),-3 (inactive),-1.73
COc1ccc(C(O)C2C=CC3C(=O)N(c4ccccc4)C(=O)C3N2Nc2ccc(C#N)cc2)c2ccccc12 (stereo not given),-1.2 (inactive),0.481,9.06 (active),2.06 (inactive),0.361 (inactive),1.44 (inactive),-1.03,-1.44 (inactive),-3.09 (inactive),-2.29
COCCOC(=O)N1C(=O)[C@@]2(c3cc(C#Cc4ccc(OC)cc4)ccc31)[C@H](C(=O)N1CCN(c3ncccn3)CC1)[C@H]1C(=O)O[C@H](c3ccccc3)[C@H](c3ccccc3)N1[C@@H]2c1ccccc1OCCO,0.0325 (inactive),0.406,2.79 (inactive),2.29 (inactive),0.641 (inactive),1.07 (inactive),-0.43,0.405 (inactive),0.152 (inactive),1.06
COc1ccc([Si](C)(C)[C@H]2[C@H](CCn3cc([C@H](O)c4ccccc4)nn3)O[C@@]3(C(=O)N(Cc4ccc(N5CCOC5=O)cc4)c4ccccc43)[C@@H]2C)cc1,-0.0796 (inactive),-0.147,31.9 (active),31.7 (active),1.99 (inactive),3.2 (inactive),-0.532,0.308 (inactive),2.85 (inactive),2.08
CC(C)C(CO)N1C(=O)[C@]2(C)C3C(=O)OCCC/C=C\[C@H]3OC23C=CCN(c2ccc(Cl)cc2)C(=O)[C@@H]13 (stereo not given in full),-0.785 (inactive),-0.0929,1.12 (inactive),0.31 (inactive),0.787 (inactive),0.673 (inactive),-0.197,1.47 (inactive),1.04 (inactive),1.69
CCOC(=O)C[C@H]1[C@H](OC(=O)c2ccccc2-c2ccccc2)[C@@H](NC(=O)c2ccc3ccccc3n2)c2cc(OCCCO)ccc2N1C(=O)c1ccc2ccccc2n1,1.17 (inactive),-0.0747,3.67 (inactive),-0.774 (inactive),-1.88 (inactive),-2.15 (inactive),0.112,1.18 (inactive),1.07 (inactive),2.5
O=C1O[C@@H](c2ccccc2)[C@@H](c2ccccc2)N2[C@@H](c3ccccc3OCCO)[C@]3(C(=O)Nc4ccc(C#CC5=CCCCC5)cc43)[C@@H](C(=O)NC[C@H](O)c3ccccc3)[C@H]12,2 (inactive),0.277,0.996 (inactive),0.526 (inactive),-2.18 (inactive),0.0195 (inactive),0.581,1.74 (inactive),1.1 (inactive),2.55
CCCC[C@@H]1C[C@H]1[C@@H](NC(=O)c1ccccc1)c1ccc(Cl)cc1,-2.41 (inactive),0.233,1.72 (inactive),0.589 (inactive),-0.573 (inactive),0.839 (inactive),-0.584,-0.093 (inactive),-0.505 (inactive),1.86
CC[C@@H]1[C@H]2C3C(=O)N(CC)C(=O)C3CC(=O)[C@H]2[C@H](c2ccc(C)cc2)N1S(=O)(=O)c1ccc(C)cc1 (stereo not given in full),-0.272 (inactive),0.0026,2.27 (inactive),1.99 (inactive),0.925 (inactive),1.3 (inactive),-0.12,0.5 (inactive),0.458 (inactive),0.0674
C=C(C(=O)CC[C@H](OC(C)=O)c1cccc(OCCO)c1)C(C)C,0.667 (inactive),-0.283,2.12 (inactive),-1.94 (inactive),1.7 (inactive),-1.7 (inactive),0.617,-1.48 (inactive),-0.481 (inactive),-1.61
O=C1c2ccccc2[C@](Cc2ccccc2I)(C(=O)NCc2ccccc2)[C@H](c2ccc(CO)cc2)N1C1CCCCC1,1.28 (inactive),0.254,2.39 (inactive),0.105 (inactive),0.0371 (inactive),-1.34 (inactive),3.43,1.65 (inactive),0.289 (inactive),1.35
O=C1O[C@@H](c2ccccc2)[C@@H](c2ccccc2)N2[C@@H](c3ccc(O)cc3)[C@]3(C(=O)Nc4ccc(C#CC5=CCCCC5)cc43)[C@@H](C(=O)N3CCN(c4ncccn4)CC3)[C@H]12,1.29 (inactive),0.257,0.445 (inactive),0.35 (inactive),-4.76 (inactive),0.614 (inactive),0.401,0.532 (inactive),0.278 (inactive),0.904
COc1ccccc1CN1C(=O)c2ccccc2[C@@H](C(=O)NC(C)C)[C@@H]1c1ccc(CO)cc1,0.671 (inactive),0.211,1.18 (inactive),0.525 (inactive),0.797 (inactive),0.376 (inactive),0.0984,0.372 (inactive),1.44 (inactive),0.976
COc1ccc([Si](C)(C)[C@H]2[C@H](CCn3cc(CCO)nn3)O[C@@]3(C(=O)N(Cc4ccc(N5C(=O)c6cccc7cccc5c67)cc4)c4ccccc43)[C@@H]2C)cc1,1.91 (inactive),0.108,4.64 (inactive),0.882 (inactive),0.134 (inactive),-0.627 (inactive),1.64,-0.985 (inactive),1.82 (inactive),1.44
NC(N)=NCc1cn(CCc2c[nH]c3ccccc23)nn1,-0.75 (inactive),-0.151,0.488 (inactive),0.078 (inactive),0.0119 (inactive),0.114 (inactive),-0.583,-0.00385 (inactive),0.0455 (inactive),-3.95
CCOC(=O)C[C@H]1[C@H](OC(=O)Cc2ccc3c(c2)OCO3)[C@@H](NC(=O)Cc2ccc(OC)cc2)c2cc(OCCCO)ccc2N1C(=O)c1ccccc1,1.53 (inactive),0.0903,1.8 (inactive),0.263 (inactive),-0.729 (inactive),-0.33 (inactive),-0.295,-1.25 (inactive),0.689 (inactive),0.267
CC(=O)n1cc(C(O)C2C=CC3C(=O)N(Cc4ccccc4)C(=O)C3N2n2cnnc2)c2ccccc21 (stereo not given),-1.32 (inactive),-0.0867,8.09 (active),2.31 (inactive),0.927 (inactive),1 (inactive),-0.386,-0.0716 (inactive),-0.738 (inactive),-0.392
COCCOC(=O)N1C(=O)[C@@]2(c3ccccc31)[C@H](c1ccc(OCCO)cc1)N1[C@H](c3ccccc3)[C@H](c3ccccc3)OC(=O)[C@H]1[C@@H]2C(=O)Nc1nc2ccccc2s1,0.269 (inactive),0.071,4.55 (inactive),2.02 (inactive),-0.214 (inactive),1.74 (inactive),-0.381,1.13 (inactive),1.17 (inactive),1.28
CC(C)(C)OC(=O)CC[C@]1(C(=O)NCCN2CCOCC2)N=C(c2ccc(OCCCO)cc2)O[C@H]1c1ccccc1N=[N+]=[N-],-0.105 (inactive),0.591,31.3 (active),29.2 (active),2.64 (inactive),6.62 (inactive),-0.136,-2.46 (inactive),1.62 (inactive),-1.99
C[N+](C)(C)CCCC[C@@H]1NC(=O)[C@@H]2C[C@H](C(=O)O)[C@H](c3ccc(O)cc3)N2C1=O,-0.105 (inactive),-0.248,0.277 (inactive),0.156 (inactive),-0.0003 (inactive),0.0583 (inactive),0.423,-0.0831 (inactive),-0.223 (inactive),0.903
